# Assays:
# Assay type in all cases: functional
# Plasmodium falciparum [1] = assay: GSK_TCMDC: Inhibition of Plasmodium falciparum 3D7 in whole red blood cells, using parasite LDH activity as an index of growth. Test compounds present at 2uM
# Plasmodium falciparum [2] = assay: GSK_TCMDC: Inhibition of Plasmodium falciparum Dd2 in whole red blood cells, using parasite LDH activity as an index of growth. Test compounds present at 2uM
# HepG2 = assay: GSK_TCMDC: Percent inhibition of human HepG2 cell line. Test compounds present at 10uM.
Structure (SMILES),Inhibition (Plasmodium falciparum [1]) [%],Inhibition (Plasmodium falciparum [2]) [%],Inhibition (HepG2) [%]
CCCCNc1cc(C)nc(NCc2ccccc2)n1,97,37,23
CCCCCN1CCC(NS(=O)(=O)c2ccc(C(=O)Nc3cccc(C(F)(F)F)c3)cc2)C1.O=C(O)C(F)(F)F (stereo not drawn),94,0,14
N#Cc1cccc(COC(=O)C2=C(COc3ccccc3Cl)NC(=O)NC2c2c[nH]c3cnccc23)c1 (stereo not drawn),99,0,0
COc1cc2nc(N(C)CC3COc4ccccc4O3)nc(N)c2cc1OC.Cl (stereo not drawn),94,26,11
CC(=O)Nc1ccc(OCCCN(Cc2ccccc2C(F)(F)F)c2ccc(C(F)(F)F)c(C#N)c2)c(Cl)c1,85,43,5
COCCNCc1ccc(-c2cccc(CNC3CCN(Cc4ccccc4)CC3)c2)cc1.O=C(O)C(F)(F)F,100,100,30
CCCC(C)NC(=O)/C=C/c1ccccc1-c1cccc(OC)c1 (stereo not drawn),87,59,0
CC(C)CNCc1ccc(-c2ccc(CNC3CCN(Cc4ccccc4)CC3)cc2)cc1.O=C(O)C(F)(F)F,100,96,16
Cc1nn(CC(C)C)c2sc(C(=O)N3CCN(S(=O)(=O)c4ccc(C#N)cc4)CC3)cc12,99,99,14
CN(C)c1ccc(-c2csc(C(=O)NCC3CCN(CCC(C)(C)C)C3)c2)cc1.O=C(O)C(F)(F)F (stereo not drawn),87,16,29
COc1c(C2CCN(CCCCNC(=O)c3ccc(-c4ccc(C#N)cc4)nc3)CC2)ccc2c1CCCC2,95,67,54

# — ChEMBL document CHEMBL1157539, “Thousands of chemical starting points for antimalarial lead identification” (Nature, 2010)
